26 molecules from PubChem BioAssay (EPA / NIEHS) can be followed below.

In general, AC50 refers to the midpoint of the concentration-response curve, whichever way the signal moves.

Experiment [1] can be described thus: ACEA_ER_80hr: ACEA Biosciences xCELLigence Real-Time Cell Analysis on Estrogen Receptor Agonism for Proliferation (AID 2282667; active means hit-call score of the fitted dose curve at least 0.9, where 1 is the maximum). To be noted: T47D proliferation, impedance (xCELLigence), 80 h. In a few lines:
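Estrogen-driven proliferation is captured as electrode impedance in T47D cells 80 h after compound addition. Test articles ran at 8 concentrations, 1:4 dilutions from 100 uM final, in two replicate plates.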

Experiment [2] can be described thus: ATG_CRE_CIS: Attagene CIS-FACTORIAL HepG2 Assay for human cAMP Responsive Element (CRE) binding protein 3 (AID 2282926). To be noted: HepG2 CRE cis-reporter, Attagene multiplexed mRNA; actives raise or lower the signal. In a few lines: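 Liver-derived HepG2, transfected with a CRE-containing reporter panel, exposed 24 h; transcript levels sized and quantified by capillary electrophoresis of labelled amplicons; signal changes either way referenced to vehicle.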

Experiment [3] deals with CCAAT/enhancer-binding protein beta (Homo sapiens) (UniProt P17676). As to the kind of experiment: ATG_C_EBP_CIS: Attagene CIS-FACTORIAL HepG2 Assay for human CCAAT/Enhancer Binding Protein (C/EBP) beta (AID 2282927). The settings on record: HepG2 Attagene cis-factorial transcription factor reporter; actives raise or lower the signal. In a few lines: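 Following a 24 h incubation with test chemical, transfected HepG2 cells yielded RNA whose reporter transcripts were quantified by RT-PCR and fluorescent capillary electrophoresis, with DMSO serving as baseline for bidirectional fitting.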
Sequence of CCAAT/enhancer-binding protein beta (Homo sapiens) (P17676 whole entry, looked up): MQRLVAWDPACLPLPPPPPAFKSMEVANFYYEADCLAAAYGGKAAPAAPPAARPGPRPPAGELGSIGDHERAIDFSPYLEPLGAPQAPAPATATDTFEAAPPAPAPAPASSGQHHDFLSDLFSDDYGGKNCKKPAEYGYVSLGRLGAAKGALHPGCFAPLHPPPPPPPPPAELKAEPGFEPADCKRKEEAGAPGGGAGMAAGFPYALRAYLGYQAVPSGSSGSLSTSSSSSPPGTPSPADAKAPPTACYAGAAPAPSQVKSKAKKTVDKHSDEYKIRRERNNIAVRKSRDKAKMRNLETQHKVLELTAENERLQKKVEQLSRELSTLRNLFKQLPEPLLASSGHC

A short description of experiment [4]: ATG_CMV_CIS: Attagene CIS-FACTORIAL HepG2 Assay for human CMV (Internal Marker) (AID 2282928).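 Further: endpoint acts as a background internal control marker rather than a target.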 The settings on record: HepG2 CMV promoter reporter, transcription factor profiling; actives raise or lower the signal. In a few lines:
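Bidirectional fits against DMSO are applied to reporter mRNA, read by RT-PCR with capillary electrophoresis, from HepG2 cells exposed 24 h. The endpoint serves as an internal CMV background marker within the cis-factorial reporter panel.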

Experiment [5] in a line: ATG_DR4_LXR_CIS: Attagene CIS-FACTORIAL HepG2 Assay for human Liver X Receptor (LXR), DR4 submotif (AID 2282929). To be noted: HepG2 Attagene DR4 cis-reporter, mRNA transcription; actives raise or lower the signal. In a few lines:
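The endpoint is DR4-element-driven reporter transcripts after 24 h chemical exposure of transfected HepG2 cells. These were measured via RT-PCR and capillary electrophoresis, and gain or loss of signal was fitted relative to DMSO controls.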

Experiment [6] concerns the target Aryl hydrocarbon receptor (Homo sapiens) (UniProt P35869). As to the kind of experiment: ATG_Ahr_CIS: Attagene CIS-FACTORIAL HepG2 Assay for human Aryl Hydrocarbon Receptor (Ahr) (AID 2282930). The settings on record: HepG2 AhR cis-factorial reporter transcription; actives raise or lower the signal. In a few lines:
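Values derive from bidirectional fitting against DMSO negative control. Underlying signal: cis-element reporter mRNA in transiently transfected HepG2, harvested 24 h post-dose and measured by RT-PCR plus capillary electrophoresis.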

Experiment [7] can be described thus: ATG_AP_1_CIS: Attagene CIS-FACTORIAL HepG2 Assay for human Activator Protein 1 (AP-1) (AID 2282931). The settings on record: HepG2 Attagene cis-factorial AP-1 reporter mRNA; actives raise or lower the signal. In a few lines: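 Readout is reporter transcript level from endogenous transcription factor activity, quantified by RT-PCR with fluorescent primer extension and capillary electrophoresis. Transiently transfected HepG2 cells, 24 h exposure. Curves fitted both directions versus DMSO.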

Experiment [8] in a line: ATG_AP_2_CIS: Attagene CIS-FACTORIAL HepG2 Assay for human Activator Protein 2 (AP-2) (AID 2282932). To be noted: HepG2 AP-2 cis-reporter, Attagene transcription factor profiling; actives raise or lower the signal. In a few lines:
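Assay in transfected HepG2 with promoter-regulated reporters, 24 h incubation after dosing. Signal is reporter mRNA fluorescence (RT-PCR, capillary electrophoresis), analysed for both increases and decreases relative to DMSO controls.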

Experiment [9] is described as follows: ATG_BRE_CIS: Attagene CIS-FACTORIAL HepG2 Assay for human Bone Morphogenetic Protein (BMP) Response Element (BRE) (AID 2282933). The settings on record: HepG2 BMP response element reporter, Attagene transcription factor profiling; actives raise or lower the signal. In a few lines:
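Read-out: reporter mRNA induction quantified by RT-PCR and capillary electrophoresis after 24 h chemical exposure of transfected HepG2 cells. Endogenous factor activity on the BMP response element; gain or loss fitted against DMSO baseline.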

In experiment [10] the target is Retinoic acid receptor alpha (Homo sapiens) (UniProt P10276). Put plainly: ATG_DR5_RAR_CIS: Attagene CIS-FACTORIAL HepG2 Assay for human Retinoic Acid Receptor Alpha (RARE), DR5 submotif (AID 2282934).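 On AC50: reporter responds to endogenous RAR alpha beta and gamma in HepG2 not RARA alone.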 The settings on record: HepG2 Attagene cis-factorial RARE DR5 reporter, mRNA; actives raise or lower the signal. In a few lines:
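Endpoint fitted in both directions relative to DMSO as negative control. It reflects DR5 cis-element reporter mRNA induction in transiently transfected HepG2 cells, measured 24 h after dosing through RT-PCR and fluorescent capillary electrophoresis.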

Results filed as inconclusive are left out. Activity calls are given as the source filed them. How the source made its calls, unless noted: active means hit-call score of the fitted dose curve at least 0.9, where 1 is the maximum; inactive means score below 0.9.

Sequence of Aryl hydrocarbon receptor (Homo sapiens) (P35869 whole entry, looked up): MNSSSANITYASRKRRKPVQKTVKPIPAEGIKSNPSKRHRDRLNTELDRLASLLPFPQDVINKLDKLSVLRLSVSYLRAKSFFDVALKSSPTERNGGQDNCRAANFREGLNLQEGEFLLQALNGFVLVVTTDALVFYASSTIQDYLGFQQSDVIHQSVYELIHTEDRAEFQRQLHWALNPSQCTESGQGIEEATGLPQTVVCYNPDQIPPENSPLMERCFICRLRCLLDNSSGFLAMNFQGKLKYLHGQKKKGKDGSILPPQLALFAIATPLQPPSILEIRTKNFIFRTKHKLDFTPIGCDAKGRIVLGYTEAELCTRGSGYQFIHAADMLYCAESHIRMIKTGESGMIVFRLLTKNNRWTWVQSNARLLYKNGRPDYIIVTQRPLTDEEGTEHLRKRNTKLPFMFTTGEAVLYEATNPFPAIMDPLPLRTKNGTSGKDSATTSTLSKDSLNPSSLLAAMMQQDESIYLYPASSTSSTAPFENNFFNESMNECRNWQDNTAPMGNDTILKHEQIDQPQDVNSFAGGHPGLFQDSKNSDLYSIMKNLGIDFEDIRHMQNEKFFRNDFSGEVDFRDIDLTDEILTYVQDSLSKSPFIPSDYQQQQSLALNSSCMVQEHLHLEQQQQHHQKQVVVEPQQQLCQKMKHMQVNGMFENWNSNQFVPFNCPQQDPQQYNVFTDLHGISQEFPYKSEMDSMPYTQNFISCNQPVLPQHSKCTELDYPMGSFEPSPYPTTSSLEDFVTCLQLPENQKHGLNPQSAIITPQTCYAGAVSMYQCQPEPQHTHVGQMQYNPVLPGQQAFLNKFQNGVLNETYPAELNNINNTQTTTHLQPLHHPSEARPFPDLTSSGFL
Sequence of Retinoic acid receptor alpha (Homo sapiens) (P10276 whole entry, looked up): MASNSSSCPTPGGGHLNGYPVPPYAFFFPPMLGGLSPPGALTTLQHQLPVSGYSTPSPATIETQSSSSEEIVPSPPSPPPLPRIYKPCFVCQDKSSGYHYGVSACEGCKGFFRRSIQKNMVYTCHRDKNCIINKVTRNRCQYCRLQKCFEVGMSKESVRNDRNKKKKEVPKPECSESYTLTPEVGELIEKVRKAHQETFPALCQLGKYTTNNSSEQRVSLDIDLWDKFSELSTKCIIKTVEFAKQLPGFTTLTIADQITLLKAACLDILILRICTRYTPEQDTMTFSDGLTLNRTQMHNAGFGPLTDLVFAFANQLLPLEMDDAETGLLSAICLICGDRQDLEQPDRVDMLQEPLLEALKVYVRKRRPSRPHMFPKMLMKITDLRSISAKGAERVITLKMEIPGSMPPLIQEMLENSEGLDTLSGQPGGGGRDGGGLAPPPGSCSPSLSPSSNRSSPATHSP

Regarding `CCCCC1CCC(=O)O1` (stereo not drawn), the result in experiment [1], in experiment [2], in experiment [3], in [4], in experiment [5] and in experiment [6] was inactive. Moreover, the molecule was called inactive in [7], in [8], in [9] and in experiment [10].
Take `CC1=CC=C(C(C)C)CC1`: the molecule was called inactive in [1], in [2], in experiment [3], in experiment [4], in [5] and in [6]. Moreover, the molecule was classed as inactive in experiment [7], in experiment [8] and in experiment [9].
As to `CCCC(C)C(=O)OCC` (stereo not drawn), the molecule was classed as inactive in experiment [1], in experiment [2], in experiment [3], in [4], in [5] and in experiment [6]. The call in [7], in [8] and in experiment [9] was inactive.
For `C=CC(=O)NC(C)(C)C`, the molecule was called inactive in experiment [1], in experiment [2], in [3], in experiment [5], in experiment [6] and in experiment [7]. In addition, the result in experiment [8] and in experiment [9] was inactive. Also, in experiment [4], the AC50 is 48.7 µM (active).
Take `C=C(C)C(=O)OCC(O)COc1ccc(C(C)(C)c2ccc(OCC(O)COC(=O)C(=C)C)cc2)cc1` (stereo not drawn): the molecule was classed as inactive in experiment [1], in experiment [2], in experiment [3], in experiment [4], in experiment [5] and in [6]. For the same molecule, the call in [8] and in experiment [10] was inactive. In addition, the half-maximal activity concentration (AC50) in [7] was 63.7 µM (active); in [9], 24.8 µM (active).
Take `CCC1COC(=O)O1` (stereo not drawn): the outcome in experiment [1], in [2], in experiment [3], in [4], in [5] and in experiment [6] was inactive. Further, the call in experiment [7], in experiment [8], in experiment [9] and in experiment [10] was inactive.
For `CC(C)CO`, the outcome in experiment [1], in experiment [2], in experiment [3], in experiment [4], in [5] and in [6] was inactive. In addition, the outcome in [7], in [8] and in [9] was inactive.
For `CN(C)c1ccc2nc3ccc(=[N+](C)C)cc-3sc2c1`, the call in [1], in experiment [2], in experiment [3], in experiment [5] and in [8] was inactive. Further, the AC50 was 1.69 µM (active) in [4], 5.2 µM (active) in experiment [6], 19.8 µM (active) in experiment [7] and 12.2 µM (active) in experiment [9].
For the molecule `Oc1ccc(/C=C/c2cc(O)cc(O)c2)cc1`, the call in [1], in [2], in experiment [3], in [6], in experiment [7] and in [8] was inactive. For the same molecule, the outcome in experiment [9] was inactive. In addition, the AC50 in experiment [4] was 22.7 µM (active); in experiment [5], 100 µM (active).
On to `CCCC(CC)c1ccccc1` (stereo not drawn), for which the call in experiment [1], in experiment [2], in [3], in experiment [5], in [6] and in [8] was inactive. For the same molecule, the outcome in experiment [9] and in [10] was inactive. In addition, the AC50 is 153 µM (active) in experiment [4] and 167 µM (active) in experiment [7].
For the molecule `O=C(C=Cc1ccccc1)OCCc1ccccc1`, the molecule was called inactive in [1], in experiment [2], in experiment [3], in [4], in experiment [6] and in experiment [7]. Moreover, the outcome in experiment [8] and in [9] was inactive. Also, the half-maximal activity concentration (AC50) in [5] is 24.8 µM (active).
With `Cc1cc(C)c(C=O)c(C)c1`, the molecule was called inactive in [1], in [2], in [3], in experiment [4], in [5] and in experiment [6]. The molecule was called inactive in [7], in experiment [8] and in experiment [9]. Moreover, the concentration at half-maximal activity (AC50) in [10] was 3.85 µM (active).
Regarding `C=CC(=O)NCOCCCC`, the molecule was called inactive in experiment [1], in experiment [2], in [3], in experiment [4], in [5] and in experiment [6]. For the same molecule, the molecule was called inactive in experiment [7], in [8], in experiment [9] and in [10].
With `CC(C)c1cccc(C(C)C)c1N`, the result in experiment [1], in [2], in experiment [3], in [4], in experiment [5] and in experiment [6] was inactive. In addition, the molecule was classed as inactive in experiment [7], in [8], in [9] and in experiment [10].
With `Clc1cccnc1`, the molecule was classed as inactive in experiment [1], in [2], in experiment [3], in [4], in experiment [5] and in experiment [6]. Also, the molecule was called inactive in [7], in [8], in experiment [9] and in [10].
With `COc1ccc(C(=O)c2ccccc2)c(O)c1`, the molecule was called inactive in experiment [1], in experiment [2], in experiment [3], in [6], in [8] and in [10]. For the same molecule, the AC50 in experiment [4] is 79.6 µM (active); in experiment [5] it was 115 µM (active); in experiment [7] it was 168 µM (active); in experiment [9] it was 158 µM (active).
With `C=C(C)C(=O)OCCCCCCCCCCCC`, the molecule was called inactive in experiment [1], in [2], in experiment [3], in experiment [5], in experiment [6] and in [7]. The result in experiment [8], in experiment [9] and in experiment [10] was inactive. For the same molecule, the AC50 in experiment [4] is 100 µM (active).
For `Fc1ccc(Br)cc1`, the outcome in [1], in experiment [2], in [3], in experiment [4], in [5] and in experiment [6] was inactive. Further, the molecule was classed as inactive in experiment [7], in [8], in experiment [9] and in [10].
As to `COC(Cc1ccccc1)OC`, the outcome in experiment [1], in experiment [2], in experiment [3], in experiment [4], in [5] and in experiment [6] was inactive. Also, the result in [7], in experiment [8], in experiment [9] and in experiment [10] was inactive.
On to `CN(C)Cc1cc(CN(C)C)c(O)c(CN(C)C)c1`, for which the call in [1], in [2], in experiment [3], in [4], in experiment [5] and in [6] was inactive. The molecule was classed as inactive in experiment [7], in experiment [8], in [9] and in [10].
In the case of `C=CC(=O)OCCCCCCOC(=O)C=C`, the AC50 in [1] is 10.5 µM (active); in experiment [4] it was 56.6 µM (active); in [5], 49.7 µM (active); in [9], 24.5 µM (active). The outcome in experiment [2], in [3], in [6], in experiment [7], in experiment [8] and in experiment [10] was inactive.
On to `O=C1CCCCCCCCCCC1`, for which the call in experiment [1], in [2], in [3], in [4], in experiment [5] and in experiment [6] was inactive. Besides, the result in [7], in experiment [8], in experiment [9] and in experiment [10] was inactive.
On to `CCC(C)c1ccccc1` (stereo not drawn), for which the molecule was called inactive in experiment [1], in experiment [2], in experiment [3], in experiment [4], in experiment [5] and in experiment [6]. Further, the molecule was classed as inactive in [7], in [8], in [9] and in experiment [10].
Take `CO[Si](CCCS)(OC)OC`: the result in experiment [1], in experiment [2], in [3], in experiment [4], in experiment [5] and in [6] was inactive. Further, the molecule was classed as inactive in experiment [7], in experiment [8], in [9] and in [10].
As for `Oc1ccc(-c2ccccc2)c(Cl)c1`, the AC50 was 10.5 µM (active) in experiment [1]; 33.4 µM (active) in experiment [2]; 43.1 µM (active) in [4]; 60.2 µM (active) in experiment [7]; 33.4 µM (active) in experiment [9]. Besides, the outcome in [3], in experiment [5], in experiment [6], in experiment [8] and in experiment [10] was inactive.
Regarding `CCCCNC(=S)NCCCC`, the molecule was called inactive in experiment [1], in experiment [2], in [3], in [4], in experiment [5] and in experiment [6]. In addition, the molecule was called inactive in experiment [7], in experiment [8], in [9] and in experiment [10].
